Screening data: PubChem BioAssay, several laboratories
A selection: hits, their analogues and other compounds. The true share with any hit is near 4.2%.
GDH-TPI inh – counter-screen for M. tuberculosis FBA inhibitors: GDH-TPI coupled enzymes; inhibition, % at 4.8 µM; AID 588335; GDH-TPI coupled enzyme counterscreen, NADH absorbance; hit rate 1.2% among 360,000
FBA Mtb inh – Mtb fructose-bisphosphate aldolase inhibition; purified M. tuberculosis FBA, fluorescence read-out; inhibition, % at 1 µM; hit rate 2.3% among 360,000; AID 588726; in the data active = inhibition above about 27%
CCHF vOTU inh-1 – CCHFV vOTU protease inhibition | Pep-AMC fluorescence | inhibition, % at 11.5 µM | hit rate 0.55% among 370,000 | AID 651958
RecA intein inh – Mtb RecA intein splicing inhibition | AID 2221 | hit rate 0.75% among 290,000 | inhibition, % (test concentration not listed) | cell-free RecA intein splicing, fluorescence; in the data active = inhibition above about 30%
Mtb bLac sens – beta-lactam sensitization of Mtb H37Rv. M. tuberculosis H37Rv growth with meropenem, percent inhibition. inhibition, % at 25 µM. hit rate 0.27% among 330,000. AID 434955; call rule not given here;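 note: growth measured after seven days incubation then overnight dye step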
CCHF vOTU inh-2 – confirmation of CCHF virus vOTU protease inhibitors; shares compounds with CCHF vOTU inh-1; Recombinant CCHFV vOTU, Pep-AMC fluorescence; inhibition, % at 11.5 µM; hit rate 17% among 1,900
Of the large screens only hits and unclear results are named; the others gave an inactive call (follow-up assays come after a bar, where shown). Cut-off read from the data, not from the text of the source, unless noted: active = inhibition above about 30%; inactive = the rest.

C=CCN=C1NC(c2cccc(Cl)c2)C(C(=O)OC)=C(C)N1Cc1cccc(C(F)(F)F)c1 (stereo unspecified)	CCHF vOTU inh-1 30 (no result: GDH-TPI inh, FBA Mtb inh, RecA intein inh, Mtb bLac sens) | CCHF vOTU inh-2 inactive
CCCCCCCCCCCCN1[C@@H](CC(=O)O)c2cc(F)ccc2S1(=O)=O	CCHF vOTU inh-1 32 | CCHF vOTU inh-2 42
Fc1cccc(/C=N/Nc2nncc3ccccc23)c1	none
C=CCN=C1NC(c2cccc(F)c2)C(C(=O)OC)=C(C)N1Cc1ccccc1C(F)(F)F (stereo unspecified)	none (no result: GDH-TPI inh, FBA Mtb inh, RecA intein inh, Mtb bLac sens)
O=C(NCCc1ccccc1)OCc1cn(-c2ccc(Cl)cc2)nn1	none (no result: GDH-TPI inh, FBA Mtb inh, RecA intein inh, Mtb bLac sens)
COc1ccc(/C=N/Nc2nncn2N)cc1Br	CCHF vOTU inh-1 91 | CCHF vOTU inh-2 inactive
Fc1ccc(-c2cc(-c3nnc4sc(Cc5cccs5)nn34)[nH]n2)cc1	none (no result: GDH-TPI inh, FBA Mtb inh, RecA intein inh, Mtb bLac sens)
CC(=O)NC1=C(NC2CCS(=O)(=O)C2)C(=O)c2ccccc2C1=O (stereo unspecified)	CCHF vOTU inh-1 42 | CCHF vOTU inh-2 inactive
CN1N=C(N)c2cn(C3OC(COP(=O)(O)O)C(O)C3O)c3ncnc1c23 (stereo unspecified)	CCHF vOTU inh-1 32 (no result: RecA intein inh, Mtb bLac sens) | CCHF vOTU inh-2 inactive
CCCC[C@@H]1C=C(C(=O)O)[C@H](c2ccc(Cl)c(Cl)c2)N1S(=O)(=O)c1ccc(C)cc1	CCHF vOTU inh-1 32 (no result: RecA intein inh) | CCHF vOTU inh-2 inactive
Cc1noc(NS(=O)(=O)c2ccc(NC(=O)c3oc4ccc(Cl)cc4c3C)cc2)c1C	CCHF vOTU inh-1 35 | CCHF vOTU inh-2 inactive
CC(=O)Nc1ccccc1NS(=O)(=O)c1ccccc1[N+](=O)[O-]	none
CC1(Cc2ccc(F)cc2)C(=O)Nc2ccc(S(=O)(=O)NC3CCCCC3)cc21 (stereo unspecified)	CCHF vOTU inh-1 44 (no result: RecA intein inh, Mtb bLac sens) | CCHF vOTU inh-2 inactive
Cc1ccc(C(=O)NC(=S)Nc2ccc(N3CCOCC3)cc2)c(C)c1	none
COc1ccc(-c2oc(=O)c3cc(OC)c(OC)cc3c2C#CC2(O)CCCCC2)cc1	none (no result: RecA intein inh)
CC(C)C1C(C#N)=C(N)Oc2n[nH]c(C(C)(C)C)c21 (stereo unspecified)	none (no result: RecA intein inh)
O=C(CCc1nc(-c2ccccc2F)no1)NCCc1c[nH]c2ccccc12	none (no result: GDH-TPI inh, FBA Mtb inh, RecA intein inh, Mtb bLac sens)
CCCCC[C@@H]1C=C(C(=O)O)[C@H](c2ccc(Cl)cc2)N1S(=O)(=O)c1ccc(C)cc1	CCHF vOTU inh-1 32 (no result: RecA intein inh) | CCHF vOTU inh-2 inactive
COC(=O)c1cc2c(c3c4cc(OC)ccc4n(S(=O)(=O)c4ccc(OC)cc4)c13)C(=O)N(Cc1ccccc1OC)C2	none (no result: GDH-TPI inh, FBA Mtb inh, RecA intein inh, Mtb bLac sens)
CCCCCCCCCCCCCCCC[n+]1ccccc1	CCHF vOTU inh-1 38 (no result: RecA intein inh, Mtb bLac sens) | CCHF vOTU inh-2 37
Cc1ccc(NC(=O)/C(=C/C=C/c2ccccc2)NC(=O)c2ccccc2)cc1	none
CC(C)(C)c1ccc(-c2nnc(SCC(=O)Nc3ccccc3-c3ccccc3)n2Cc2ccco2)cc1	none (no result: GDH-TPI inh, FBA Mtb inh, RecA intein inh, Mtb bLac sens)
CCCCCCN1C[C@H](n2cc(C3CC3)nn2)[C@@H](O)C[C@@H]1c1ccc(C)cc1	CCHF vOTU inh-1 38 (no result: RecA intein inh, Mtb bLac sens) | CCHF vOTU inh-2 inactive
CC(C)N(C(=O)Nc1ccc2nsnc2c1)C(C)C	CCHF vOTU inh-1 98 (no result: GDH-TPI inh, FBA Mtb inh) | CCHF vOTU inh-2 67
CCN(CC)C(=O)CC[C@@H]1CC[C@]2(CCCN(Cc3ccc(Cl)cc3)C2)O1	none (no result: GDH-TPI inh, FBA Mtb inh, RecA intein inh, Mtb bLac sens)
COc1ccc(S[C@@H](CCN2CC[C@H](NC(=O)OCc3ccccc3)CCC2=O)c2ccccc2)cc1	CCHF vOTU inh-1 36 (no result: RecA intein inh) | CCHF vOTU inh-2 inactive
CCCCN(C=O)c1c(CC)nc2c(OCC(=O)C(C)(C)C)cccn12	CCHF vOTU inh-1 32 (no result: RecA intein inh, Mtb bLac sens) | CCHF vOTU inh-2 inactive
CCCn1c(O)c(N=NC(=O)CNC(=O)Cc2ccc(OC)cc2)c2ccccc21	CCHF vOTU inh-1 32 | CCHF vOTU inh-2 inactive
N#Cc1c(N)nc2c(c1-c1ccncc1)CCCCC2	Mtb bLac sens inconclusive
O=C(O)CCCNc1cc(N2CCN(C(=O)c3ccco3)CC2)c2noc3c2c1C(=O)c1ccccc1-3	CCHF vOTU inh-1 32 | CCHF vOTU inh-2 81
COc1ccc(-c2ccc(C3C(C#N)=C(N)Oc4n[nH]c(C)c43)o2)cc1 (stereo unspecified)	none (no result: RecA intein inh)
CC(=O)C1=C(C)N(CC(C)C)C(=S)NC1c1ccc(Br)cc1 (stereo unspecified)	none (no result: GDH-TPI inh, FBA Mtb inh, RecA intein inh, Mtb bLac sens)
